Compounds with a hit are over-represented: about 13% of the library has one in this group of screens.
L major viab = Leishmania major promastigote growth inhibition, primary screen | Leishmania major promastigotes, resazurin fluorescence viability | inhibition, % at 10 µM | actives 9% (n = 200,000); in the data active means inhibition above about 50%;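 further: promastigotes grown with compound for 44 hours at 28 °C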
WT yeast gro inh = growth inhibition of WT strain, primary screen, mitochondrial fusion inhibitor project, WT and mutant strains, chemical genetic. mitochondrial fusion phenotypic screen. inhibition, % at 10 µM. actives 2.1% (n = 190,000); in the data active means inhibition above about 58%; tested in S. cerevisiae
RAM network inh = inhibitors of the yeast RAM network, primary screen, dse1pr::URA3 reporter, 5-FOA selection. actives 1.8% (n = 190,000). S. cerevisiae dse1pr::URA3 reporter, 5-FOA growth OD615, 2 d; analog-sensitive cbk1-as2 kinase mutant strain. inhibition, % at 50 µM. AID 868, 2007;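 active means inhibition above a set limit, 3 SD over mean compound inhibition, cut at about 8.4% in these data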;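 further: 0% = DMSO-only wells with no growth and 100% = 10 µM 1-NA-PP1 full growth; inhibition rescues growth on 5-FOA so higher OD means more RAM inhibition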
CHOP inhibitor = inhibitors of CHOP promoter induction, primary screen, cell-based, unfolded protein response, luciferase reporter; CHO-K1 CHOP-promoter luciferase, tunicamycin-induced, 15-18 h; inhibition, % at 10 µM; actives 3.8% (n = 220,000);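 active means compounds that reduced the stress-induced luciferase reporter signal by more than about 70% of percent inhibition, limit read from the data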;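 further: 0% = tunicamycin plus vehicle and 100% = wells without tunicamycin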
Starred values were filed as active, the others as inactive.

Screening COc1ccc2nc(NC(=O)C(NS(=O)(=O)c3cccc4nsnc34)C(C)C)sc2c1 (stereo unspecified) returned L major viab 21.8, WT yeast gro inh 8.3, RAM network inh 5.4 and CHOP inhibitor 39.8.
COc1ccc(N=c2cc(-c3ccc(OC)cc3)oc3ccccc23)cc1 was read as L major viab 41.9, WT yeast gro inh 76.2*, RAM network inh 2.1 and CHOP inhibitor 26.2.
COc1ccc(OC)c(S(=O)(=O)N(C)CC(=O)Nc2cc(Cl)ccc2OC)c1 was read as L major viab 99.6*, WT yeast gro inh 1.5, RAM network inh -0.3 and CHOP inhibitor 21.1.
`Clc1nc(Cl)nc(NCCC2=CCCCC2)n1` gave L major viab -3.2, WT yeast gro inh -5.5, RAM network inh 1.7 and CHOP inhibitor -20.2.
For CN(C)CCCN(Cc1cc2cc3c(cc2[nH]c1=O)OCO3)C(=S)Nc1cccc(Cl)c1 the results were L major viab 92.8*, WT yeast gro inh -18.0, RAM network inh 1.0 and CHOP inhibitor 22.1.
`CCC(C)c1ccccc1NC(=O)COC(=O)c1ccc2[nH]c3c(c2c1)CCCC3` (stereo unspecified) gave L major viab 34.8, WT yeast gro inh 62.2*, RAM network inh 5.7 and CHOP inhibitor 21.9.
CCOC(=O)c1cnc(-c2ccccc2)nc1Oc1ccccc1 was read as L major viab -1.8, WT yeast gro inh 8.3, RAM network inh 1.2 and CHOP inhibitor 44.5.
CCc1[nH]c(C(=O)O)c(C)c1C(=O)OC was read as CHOP inhibitor 11.8.
For Cc1cccc(OCC(=O)NC2CCCc3ccccc32)c1C (stereo unspecified) the results were L major viab 60.7*, WT yeast gro inh 27.2, RAM network inh 2.4 and CHOP inhibitor 62.5.
CC(=O)N1C(O)CC(C)N1c1ccccc1 (stereo unspecified) was read as L major viab -6.0, WT yeast gro inh 0.8, RAM network inh 1.5 and CHOP inhibitor -1.5.
`N#Cc1c(-c2ccco2)cc(C2CC2)nc1SCC(=O)c1ccccc1` gave L major viab 1.3, WT yeast gro inh -10.7, RAM network inh 8.7* and CHOP inhibitor 17.9.
For CCOc1ccccc1/C=C/C(=O)c1ccc(Cl)cc1 the results were L major viab 77.8*, WT yeast gro inh 19.4, RAM network inh -0.1 and CHOP inhibitor -3.9.
Cn1c(N)c(C(=O)COC(=O)c2cc(-c3ccccc3)nc3ccccc23)c(=O)n(Cc2ccccc2)c1=O was read as L major viab -3.0, WT yeast gro inh -6.1, RAM network inh 2.7 and CHOP inhibitor 17.5.
COc1ccc(CCN(C)CCCC(C#N)(c2ccc(OC)c(OC)c2)C(C)C)cc1OC (stereo unspecified) was read as L major viab 3.4 and RAM network inh 0.0.
CC(=O)N1N=C(c2ccco2)CC1c1cccs1 (stereo unspecified) was read as L major viab -3.6, WT yeast gro inh 14.5, RAM network inh 0.2 and CHOP inhibitor -1.8.
Screening O=c1c2ccccc2nc2n1CC/C2=C/N1CCN(c2cccc(C(F)(F)F)c2)CC1 returned L major viab 54.6*, WT yeast gro inh 14.2, RAM network inh -0.7 and CHOP inhibitor -11.9.
For CCc1ccc(NC(=O)Cn2c(=O)n(CCCC(=O)NCc3ccco3)c(=O)c3ccccc32)cc1 the results were L major viab -3.4, WT yeast gro inh -12.5, RAM network inh 3.1 and CHOP inhibitor 76.2*.
COc1cc2c3c(c1)/C(=C1/SC(NC(C)=O)=NC1=O)C(=O)N3C(C)(C)C=C2C was read as L major viab -7.1, WT yeast gro inh 19.1, RAM network inh 4.5 and CHOP inhibitor 42.1.
Screening Cc1cccc(OCCC(=O)Nc2ccc(F)c(F)c2)c1 returned L major viab 3.9, WT yeast gro inh 12.4, RAM network inh -1.6 and CHOP inhibitor 13.9.
For COc1ccc2cc3cc(C(=O)NCC4CCCO4)oc3nc2c1 (stereo unspecified) the results were L major viab 79.3*, WT yeast gro inh 15.1, RAM network inh 0.5 and CHOP inhibitor 16.3.
`COc1ccc(C(=O)NCC2CCCO2)cc1` (stereo unspecified) gave L major viab 6.6, WT yeast gro inh -13.2, RAM network inh -0.9 and CHOP inhibitor 0.8.
`O=C(CCCN1CCC(c2ccccc2)C1)c1ccc2c(c1)OCCO2` (stereo unspecified) gave L major viab 94.7*, WT yeast gro inh 14.3, RAM network inh 0.4 and CHOP inhibitor 47.2.
